# Data from the supplement of paper PMC10077471.
# Over roughly 1,900 compounds, “excess over highest single agent (ExcessHSA) synergy score, 6x6 matrix” has its median near -83; the lowest 2% begin near -370. What follows is part of a selection rich in the lowest values, with near analogues and random picks from the rest.
# Test system: NCI-H446
# Assay: excess over highest single agent (ExcessHSA) synergy score, 6x6 matrix; higher = less synergy (more negative = stronger synergy)
# Conditions: 72 h; CellTiter-Glo viability
row,Structure (SMILES),excess over highest single agent
1,Cn1c(=O)c2c(ncn2CC(O)CO)n(C)c1=O (centres undefined) + Cc1sc2c(c1C)C(c1ccc(Cl)cc1)=N[C@@H](CC(=O)OC(C)(C)C)c1nnc(C)n1-2 [NCGC00250412-19],-73.2
2,CCCCOc1c(C(=O)c2c(F)cc(C)cc2F)c[nH]c2nncc1-2 + Cc1sc2c(c1C)C(c1ccc(Cl)cc1)=N[C@@H](CC(=O)OC(C)(C)C)c1nnc(C)n1-2 [NCGC00250412-19],-375
3,Cc1ccc(S(=O)(=O)Nc2cc(Cl)ccc2C(=O)Nc2nc(-c3ccccc3)cs2)cc1 + Cc1sc2c(c1C)C(c1ccc(Cl)cc1)=N[C@@H](CC(=O)OC(C)(C)C)c1nnc(C)n1-2 [NCGC00250412-19],214
4,CCCS(=O)(=O)Nc1ccc(F)c(C(=O)c2c[nH]c3ncc(-c4ccc(Cl)cc4)cc23)c1F + Cc1sc2c(c1C)C(c1ccc(Cl)cc1)=N[C@@H](CC(=O)OC(C)(C)C)c1nnc(C)n1-2 [NCGC00250412-19],-108
5,CN(C)c1ccc(C2Nc3ccc4ccccc4c3C3=C2C(=O)CC(C)(C)C3)cc1Br (centres undefined) + Cc1sc2c(c1C)C(c1ccc(Cl)cc1)=N[C@@H](CC(=O)OC(C)(C)C)c1nnc(C)n1-2 [NCGC00250412-19],-30.1
6,Oc1ccc(C2=Cc3ccc(O)cc3OC2)cc1 + Cc1sc2c(c1C)C(c1ccc(Cl)cc1)=N[C@@H](CC(=O)OC(C)(C)C)c1nnc(C)n1-2 [NCGC00250412-19],-209
7,CCOC(=O)/C=C/[C@H](C[C@@H]1CCNC1=O)NC(=O)[C@@H](CC(=O)[C@@H](NC(=O)c1cc(C)on1)C(C)C)Cc1ccc(F)cc1 + Cc1sc2c(c1C)C(c1ccc(Cl)cc1)=N[C@@H](CC(=O)OC(C)(C)C)c1nnc(C)n1-2 [NCGC00250412-19],-127
8,CNc1nc(Nc2ccc(C(=O)N3CCOCC3)cc2OC)ncc1Cl + Cc1sc2c(c1C)C(c1ccc(Cl)cc1)=N[C@@H](CC(=O)OC(C)(C)C)c1nnc(C)n1-2 [NCGC00250412-19],436
9,CCN(CC)CCn1c(=O)c(Cc2ccc(OC)cc2)nc2ccccc21 + Cc1sc2c(c1C)C(c1ccc(Cl)cc1)=N[C@@H](CC(=O)OC(C)(C)C)c1nnc(C)n1-2 [NCGC00250412-19],-47.3
10,Cn1c(=O)c(F)c(Nc2ccc(I)cc2F)c2c(=O)n(C[C@@H](O)CO)cnc21 + Cc1sc2c(c1C)C(c1ccc(Cl)cc1)=N[C@@H](CC(=O)OC(C)(C)C)c1nnc(C)n1-2 [NCGC00250412-19],-396
11,CC(NCc1ccc2c(c1)nc(NC(=O)c1ccc(-c3cn[nH]c3)s1)n2CC(C)(C)O)C(C)(C)C (centres undefined) + Cc1sc2c(c1C)C(c1ccc(Cl)cc1)=N[C@@H](CC(=O)OC(C)(C)C)c1nnc(C)n1-2 [NCGC00250412-19],-312
12,C=C1C(=O)[C@]23[C@H](O)[C@H]1CC[C@H]2[C@@]12CO[C@]3(O)[C@@H](O)[C@@H]1C(C)(C)CC[C@@H]2O + Cc1sc2c(c1C)C(c1ccc(Cl)cc1)=N[C@@H](CC(=O)OC(C)(C)C)c1nnc(C)n1-2 [NCGC00250412-19],-378
13,CN(C)C[C@@H]1CCn2cc(c3ccccc32)C2=C(C(=O)NC2=O)c2cn(c3ccccc23)CCO1 + Cc1sc2c(c1C)C(c1ccc(Cl)cc1)=N[C@@H](CC(=O)OC(C)(C)C)c1nnc(C)n1-2 [NCGC00250412-19],-125
14,O=c1cc(N2CCOCC2)oc2c(-c3ccccc3)cccc12 + Cc1sc2c(c1C)C(c1ccc(Cl)cc1)=N[C@@H](CC(=O)OC(C)(C)C)c1nnc(C)n1-2 [NCGC00250412-19],83.7
15,CN(C)CC(=O)N1CCC(c2ccc(NC(=O)c3ncc(C#N)[nH]3)c(C3=CCCCC3)c2)CC1 + Cc1sc2c(c1C)C(c1ccc(Cl)cc1)=N[C@@H](CC(=O)OC(C)(C)C)c1nnc(C)n1-2 [NCGC00250412-19],53.2
16,c1ccc2c(Cc3c[nH]c4ccccc34)c[nH]c2c1 + Cc1sc2c(c1C)C(c1ccc(Cl)cc1)=N[C@@H](CC(=O)OC(C)(C)C)c1nnc(C)n1-2 [NCGC00250412-19],-83.3
17,COc1cc(NCc2ccc3nc(N)nc(N)c3c2C)cc(OC)c1OC + Cc1sc2c(c1C)C(c1ccc(Cl)cc1)=N[C@@H](CC(=O)OC(C)(C)C)c1nnc(C)n1-2 [NCGC00250412-19],-213
18,CN(C)c1ccc2cc(C(=O)N[C@@H](CCCN=C(N)CCl)C(=O)NCc3ccccc3)ccc2c1 + Cc1sc2c(c1C)C(c1ccc(Cl)cc1)=N[C@@H](CC(=O)OC(C)(C)C)c1nnc(C)n1-2 [NCGC00250412-19],-202
19,COc1ccc(-c2nc(N3CCOCC3)c3sc(CN(C)c4ncc(C(=O)NO)cn4)cc3n2)cn1 + Cc1sc2c(c1C)C(c1ccc(Cl)cc1)=N[C@@H](CC(=O)OC(C)(C)C)c1nnc(C)n1-2 [NCGC00250412-19],-105
20,O=C(C[C@@H]1C/C=C/CCC(=O)O[C@H](c2ccccc2)CNC1=O)NCc1ccc(Cl)cc1 + Cc1sc2c(c1C)C(c1ccc(Cl)cc1)=N[C@@H](CC(=O)OC(C)(C)C)c1nnc(C)n1-2 [NCGC00250412-19],-98.1

row,Structure (SMILES),excess over highest single agent
1,O=C1[C@H](Cc2ccc(O)cc2)N2C(=O)CCN(C(=O)NCc3ccccc3)[C@H]2CN1Cc1cccc2ccccc12 + Cc1sc2c(c1C)C(c1ccc(Cl)cc1)=N[C@@H](CC(=O)OC(C)(C)C)c1nnc(C)n1-2 [NCGC00250412-19],-294
2,CC1CCN(c2cc(N3CCN(C)CC3)ccc2NC(=O)c2cc(C#N)c[nH]2)CC1 + Cc1sc2c(c1C)C(c1ccc(Cl)cc1)=N[C@@H](CC(=O)OC(C)(C)C)c1nnc(C)n1-2 [NCGC00250412-19],106
3,CC(C)C(=O)Nc1ncc(-c2cc(C(F)F)nn2-c2c(Cl)cccc2Cl)s1 + Cc1sc2c(c1C)C(c1ccc(Cl)cc1)=N[C@@H](CC(=O)OC(C)(C)C)c1nnc(C)n1-2 [NCGC00250412-19],-105
4,O=c1[nH]c(=O)n([C@H]2C[C@H](O)[C@@H](CO)O2)cc1I + Cc1sc2c(c1C)C(c1ccc(Cl)cc1)=N[C@@H](CC(=O)OC(C)(C)C)c1nnc(C)n1-2 [NCGC00250412-19],-172
5,O=C(C=Cc1ccc(C=CC(=O)Nc2ccc(C3=NCCN3)cc2)cc1)Nc1ccc(C2=NCCN2)cc1 + Cc1sc2c(c1C)C(c1ccc(Cl)cc1)=N[C@@H](CC(=O)OC(C)(C)C)c1nnc(C)n1-2 [NCGC00250412-19],-46.7
6,CC(C)(O)Cn1c(NC(=O)c2ccc(-c3cn[nH]c3)s2)nc2cc(CN3CCOCC3)ccc21 + Cc1sc2c(c1C)C(c1ccc(Cl)cc1)=N[C@@H](CC(=O)OC(C)(C)C)c1nnc(C)n1-2 [NCGC00250412-19],-423
7,Cc1cn([C@@H]2C[C@@H](O)[C@H](CO)O2)c(=O)[nH]c1=O + Cc1sc2c(c1C)C(c1ccc(Cl)cc1)=N[C@@H](CC(=O)OC(C)(C)C)c1nnc(C)n1-2 [NCGC00250412-19],21.8
8,C[C@H](NCc1ccc2c(c1)nc(NC(=O)c1ccc(-c3cn[nH]c3)s1)n2CCc1ccccc1)C(C)(C)C + Cc1sc2c(c1C)C(c1ccc(Cl)cc1)=N[C@@H](CC(=O)OC(C)(C)C)c1nnc(C)n1-2 [NCGC00250412-19],-305
9,CCCS(=O)(=O)Nc1ccc(F)c(C(=O)c2c[nH]c3ncc(Cl)cc23)c1F + Cc1sc2c(c1C)C(c1ccc(Cl)cc1)=N[C@@H](CC(=O)OC(C)(C)C)c1nnc(C)n1-2 [NCGC00250412-19],-97.1
10,O=C(NOC[C@H](O)CO)c1ccc(F)c(F)c1Nc1ccc(I)cc1F + Cc1sc2c(c1C)C(c1ccc(Cl)cc1)=N[C@@H](CC(=O)OC(C)(C)C)c1nnc(C)n1-2 [NCGC00250412-19],-276
11,CCN1CCN(CC(=O)Nc2ccc(-c3cccc4c(=O)cc(N5CCOCC5)oc34)c3sc4ccccc4c23)CC1 + Cc1sc2c(c1C)C(c1ccc(Cl)cc1)=N[C@@H](CC(=O)OC(C)(C)C)c1nnc(C)n1-2 [NCGC00250412-19],-383
12,CCNC(=O)c1cc2c(-c3cc(OCCN4CCCC4)c(Cl)cc3Cl)nc(N)nc2s1 + Cc1sc2c(c1C)C(c1ccc(Cl)cc1)=N[C@@H](CC(=O)OC(C)(C)C)c1nnc(C)n1-2 [NCGC00250412-19],-89.1
13,COc1ccc(Nc2nccc(NCCO)n2)cc1 + Cc1sc2c(c1C)C(c1ccc(Cl)cc1)=N[C@@H](CC(=O)OC(C)(C)C)c1nnc(C)n1-2 [NCGC00250412-19],81.9
14,CC(O)(C#Cc1ccc2c(c1)N(c1nc(N)ncc1Cl)CC2)c1nccs1 (centres undefined) + Cc1sc2c(c1C)C(c1ccc(Cl)cc1)=N[C@@H](CC(=O)OC(C)(C)C)c1nnc(C)n1-2 [NCGC00250412-19],54
15,O=C1NC(=O)/C(=C/c2ccc3nccc(-c4ccncc4)c3c2)S1 + Cc1sc2c(c1C)C(c1ccc(Cl)cc1)=N[C@@H](CC(=O)OC(C)(C)C)c1nnc(C)n1-2 [NCGC00250412-19],-177
16,O=c1[nH]c(=O)n([C@H]2C[C@H](O)[C@@H](CO)O2)cc1F + Cc1sc2c(c1C)C(c1ccc(Cl)cc1)=N[C@@H](CC(=O)OC(C)(C)C)c1nnc(C)n1-2 [NCGC00250412-19],-390
17,CCCNC(=O)[C@H]1O[C@@H]1C(=O)N[C@H](C(=O)N1CCC[C@H]1C(=O)OC)[C@@H](C)CC + Cc1sc2c(c1C)C(c1ccc(Cl)cc1)=N[C@@H](CC(=O)OC(C)(C)C)c1nnc(C)n1-2 [NCGC00250412-19],-117
18,NS(=O)(=O)c1ccc(Nc2nc(OCC3CCCCC3)c3[nH]cnc3n2)cc1 + Cc1sc2c(c1C)C(c1ccc(Cl)cc1)=N[C@@H](CC(=O)OC(C)(C)C)c1nnc(C)n1-2 [NCGC00250412-19],-148
19,O=c1cc(N2CCOCC2)oc2c(-c3cccc4c3sc3ccccc34)cccc12 + Cc1sc2c(c1C)C(c1ccc(Cl)cc1)=N[C@@H](CC(=O)OC(C)(C)C)c1nnc(C)n1-2 [NCGC00250412-19],-318
